From PubChem BioAssay AID1159580 (chemical genetic matrix, 2015)
Where “and” joins values, the source holds several entries; their conditions need not be identical. Identical values can stand only once. The whole screen tested about 5,500 compounds, of which about 2,000 (36%) were called active. Roughly 18% stayed inconclusive and do not appear here. Cut-off read from the data, not from the text of the source: active = normalized growth mostly below about 0.91 (no sharp cut-off); inconclusive = no clear call, values can overlap the other calls; inactive = mostly above about 0.92. This is one part of the list.

Test: chemical genetic growth profiling, strain panel (AID 1159580);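 note: tested at 20 µM; growth read once vehicle control cultures reached saturation at 30 °C; 1 = growth at the plate median or of vehicle wells; lower values mean less growth of the strain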
Details: S. cerevisiae deletion strains, growth OD

Measured: normalized growth

CCC(=O)O[C@H]1CCC2C3CCC4=CC(=O)CC[C@]4(C)C3CC[C@@]21C (some centres not stated)
0.889 (active) and 0.906 (inactive): locus YHR030C, strain SLT2, stronger effect = lower value
0.724 (active) and 0.95 (inactive): locus YJL095W, strain BCK1, stronger effect = lower value
active: locus YAL013W, strain DEP1, stronger effect = lower value 0.792 | locus YAL030W, strain snc1, stronger effect = lower value 0.924 | locus YBL061C, strain skt5, stronger effect = lower value 0.866 | locus YBR009C, strain hhf1, stronger effect = lower value 0.883 | locus YBR021W, strain FUR4, stronger effect = lower value 0.782 | locus YBR023C, strain chs3, stronger effect = lower value 0.868 | locus YCL011C, strain gbp2, stronger effect = lower value 0.843 | locus YCL016C, strain dcc1, stronger effect = lower value 0.905 | locus YCL029C, strain bik1, stronger effect = lower value 0.857 | locus YDL074C, strain BRE1, stronger effect = lower value 0.76 | locus YDR137W, strain rgp1, stronger effect = lower value 0.689 | locus YDR159W, strain sac3, stronger effect = lower value 0.796 | locus YDR162C, strain NBP2, stronger effect = lower value 0.808 | locus YDR318W, strain mcm21, stronger effect = lower value 0.901 | locus YDR392W, strain spt3, stronger effect = lower value 0.213 | locus YDR502C, strain sam2, stronger effect = lower value 0.919 | locus YER016W, strain bim1, stronger effect = lower value 0.879 | locus YER155C, strain BEM2 (second series), stronger effect = lower value 0.777 | locus YER155C, strain BEM2, stronger effect = lower value 0.873 | locus YGL086W, strain mad1, stronger effect = lower value 0.873 | locus YGL173C, strain kem1, stronger effect = lower value 0.887 | locus YGL253W, strain hxk2, stronger effect = lower value 0.872 | locus YHR142W, strain chs7, stronger effect = lower value 0.737 | locus YJL095W, strain BCK1 (second series), stronger effect = lower value 0.77 | locus YJL129C, strain trk1, stronger effect = lower value 0.781 | locus YJL164C, strain tpk1, stronger effect = lower value 0.893 | locus YJL166W, strain qcr8, stronger effect = lower value 0.865 | locus YJL187C, strain SWE1, stronger effect = lower value 0.907
inactive: locus YAL021C, strain ccr4, stronger effect = lower value 0.979 | locus YAL026C, strain drs2, stronger effect = lower value 0.959 | locus YBR171W, strain sec66, stronger effect = lower value 0.925 | locus YBR229C, strain ROT2, stronger effect = lower value 0.969 | locus YBR231C, strain swc5, stronger effect = lower value 0.952 | locus YBR279W, strain paf1, stronger effect = lower value 0.959 | locus YCL069W, strain vba3, stronger effect = lower value 0.962 | locus YCR088W, strain abp1, stronger effect = lower value 0.957 | locus YDL005C, strain med2, stronger effect = lower value 0.949 | locus YDL035C, strain GPR1, stronger effect = lower value 0.892 | locus YDL040C, strain nat1, stronger effect = lower value 0.946 | locus YDL101C, strain DUN1, stronger effect = lower value 0.95 | locus YDL185W, strain tfp1, stronger effect = lower value 1 | locus YDL192W, strain arf1, stronger effect = lower value 0.985 | locus YDR001C, strain nth1, stronger effect = lower value 0.962 | locus YDR069C, strain doa4, stronger effect = lower value 0.924 | locus YDR101C, strain arx1, stronger effect = lower value 0.957 | locus YDR195W, strain ref2 0.993 | locus YDR297W, strain sur2, stronger effect = lower value 0.968 | locus YDR334W, strain swr1, stronger effect = lower value 0.952 | locus YDR335W, strain msn5, stronger effect = lower value 0.934 | locus YDR388W, stronger effect = lower value 0.981 | locus YEL003W, strain gim4, stronger effect = lower value 0.943 | locus YEL037C, strain rad23, stronger effect = lower value 0.96 | locus YEL061C, strain CIN8 (second series), stronger effect = lower value 0.968 | locus YEL061C, strain CIN8, stronger effect = lower value 0.933 | locus YER015W, strain faa2, stronger effect = lower value 0.954 | locus YER110C, stronger effect = lower value 0.998 | locus YER111C, strain swi4, stronger effect = lower value 0.928 | locus YER167W, strain BCK2, stronger effect = lower value 0.909 | locus YFR010W, strain ubp6, stronger effect = lower value 0.992 | locus YGL078C, strain dbp3, stronger effect = lower value 0.984 | locus YGL167C, strain pmr1, stronger effect = lower value 0.928 | locus YGL227W, strain vid30, stronger effect = lower value 0.949 | locus YGL240W, strain doc1, stronger effect = lower value 0.928 | locus YGL248W, strain PDE1, stronger effect = lower value 0.916 | locus YGR135W, strain pre9, stronger effect = lower value 0.969 | locus YGR229C, strain SMI1, stronger effect = lower value 0.821 | locus YGR252W, strain gcn5, stronger effect = lower value 0.872 | locus YHR013C, strain ard1, stronger effect = lower value 1.02 | locus YHR027C, strain rpn1, stronger effect = lower value 0.967 | locus YHR079C, strain IRE1 (second series), stronger effect = lower value 0.981 | locus YHR079C, strain IRE1, stronger effect = lower value 0.896 | locus YHR094C, strain hxt1, stronger effect = lower value 0.982 | locus YHR129C, strain ARP1, stronger effect = lower value 0.943 | locus YHR200W, strain rpn10, stronger effect = lower value 0.943 | locus YIL066C, strain RNR3, stronger effect = lower value 0.878 | locus YIL073C, strain SPO22, stronger effect = lower value 0.807 | locus YIL125W, strain kgd1, stronger effect = lower value 0.975 | locus YIR030C, strain dcg1, stronger effect = lower value 0.991 | locus YJL092W, strain hpr5, stronger effect = lower value 0.929 | locus YJL115W, strain asf1, stronger effect = lower value 0.945 | locus YJL134W, strain LCB3, stronger effect = lower value 0.978 | locus YJL154C, strain vps35, stronger effect = lower value 0.943 | locus YJL168C, strain set2, stronger effect = lower value 0.983 | locus YJL187C, strain SWE1 (second series), stronger effect = lower value 0.951 | locus YJR043C, strain POL32, stronger effect = lower value 0.928
